Residual activity data for 1 compound are collected here from ChEMBL document CHEMBL2218924, “A broad activity screen in support of a chemogenomic map for kinase signalling research and drug discovery” (Biochem J, 2013).

In test [1] the target is Tyrosine-protein kinase SYK (Homo sapiens) (UniProt P43405). The settings on record: at 10 µM.
Test [2] concerns the target T1, Mitogen-activated protein kinase kinase kinase 7 (Homo sapiens) (UniProt O43318).
T1 sequence (whole entry): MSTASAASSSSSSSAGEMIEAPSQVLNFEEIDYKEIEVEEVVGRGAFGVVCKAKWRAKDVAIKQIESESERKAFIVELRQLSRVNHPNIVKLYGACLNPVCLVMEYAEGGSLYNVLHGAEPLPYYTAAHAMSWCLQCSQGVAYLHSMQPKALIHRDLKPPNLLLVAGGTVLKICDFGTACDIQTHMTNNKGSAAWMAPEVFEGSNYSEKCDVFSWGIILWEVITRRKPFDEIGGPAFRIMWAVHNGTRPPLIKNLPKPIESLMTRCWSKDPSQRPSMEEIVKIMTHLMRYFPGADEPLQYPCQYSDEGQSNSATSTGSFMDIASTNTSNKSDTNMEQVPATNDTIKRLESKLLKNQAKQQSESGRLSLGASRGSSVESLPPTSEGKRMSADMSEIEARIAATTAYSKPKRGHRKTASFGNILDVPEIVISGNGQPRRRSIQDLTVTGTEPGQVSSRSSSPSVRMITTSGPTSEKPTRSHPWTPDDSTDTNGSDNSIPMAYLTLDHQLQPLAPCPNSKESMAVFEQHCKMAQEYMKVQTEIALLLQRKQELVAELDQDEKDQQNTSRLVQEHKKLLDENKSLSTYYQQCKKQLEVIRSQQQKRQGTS
The following applies: at 1 µM.

Test [3] addresses T1, Mitogen-activated protein kinase kinase kinase 7 (Homo sapiens). The settings on record: at 10 µM.
For test [4], the target named is T2, Serine/threonine-protein kinase TAO1 (Homo sapiens) (UniProt Q7L7X3).
T2 sequence (whole entry): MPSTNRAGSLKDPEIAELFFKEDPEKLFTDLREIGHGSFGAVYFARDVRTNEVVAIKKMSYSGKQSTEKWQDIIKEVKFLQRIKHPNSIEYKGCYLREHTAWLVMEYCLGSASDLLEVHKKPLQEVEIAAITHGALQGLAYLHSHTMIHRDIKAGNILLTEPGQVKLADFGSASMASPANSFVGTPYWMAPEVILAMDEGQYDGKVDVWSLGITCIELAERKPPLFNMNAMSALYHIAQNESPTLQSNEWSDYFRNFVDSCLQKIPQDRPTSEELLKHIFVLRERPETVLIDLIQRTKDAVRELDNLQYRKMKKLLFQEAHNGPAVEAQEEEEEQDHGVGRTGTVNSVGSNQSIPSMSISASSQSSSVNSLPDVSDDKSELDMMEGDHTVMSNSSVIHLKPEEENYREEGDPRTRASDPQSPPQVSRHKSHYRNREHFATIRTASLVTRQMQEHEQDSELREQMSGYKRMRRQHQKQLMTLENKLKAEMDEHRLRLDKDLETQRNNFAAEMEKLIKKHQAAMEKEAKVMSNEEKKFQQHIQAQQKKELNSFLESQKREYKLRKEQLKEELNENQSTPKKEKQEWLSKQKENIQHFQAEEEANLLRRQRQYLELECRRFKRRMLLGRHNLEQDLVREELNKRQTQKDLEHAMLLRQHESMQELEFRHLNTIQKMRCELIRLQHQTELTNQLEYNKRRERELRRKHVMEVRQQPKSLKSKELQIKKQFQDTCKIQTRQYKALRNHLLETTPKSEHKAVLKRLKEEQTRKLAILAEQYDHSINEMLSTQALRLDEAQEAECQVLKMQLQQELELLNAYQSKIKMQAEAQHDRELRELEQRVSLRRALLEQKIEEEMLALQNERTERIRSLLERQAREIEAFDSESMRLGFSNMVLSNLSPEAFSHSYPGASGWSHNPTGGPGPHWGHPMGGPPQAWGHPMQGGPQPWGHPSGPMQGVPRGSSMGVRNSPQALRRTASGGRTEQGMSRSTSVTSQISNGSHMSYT
The following applies: at 1 µM.

Test [5] has as its target T2, Serine/threonine-protein kinase TAO1 (Homo sapiens). The settings on record: at 10 µM.
Test [6] deals with T3, Serine/threonine-protein kinase TAO3 (Homo sapiens) (UniProt Q9H2K8).
T3 sequence (whole entry): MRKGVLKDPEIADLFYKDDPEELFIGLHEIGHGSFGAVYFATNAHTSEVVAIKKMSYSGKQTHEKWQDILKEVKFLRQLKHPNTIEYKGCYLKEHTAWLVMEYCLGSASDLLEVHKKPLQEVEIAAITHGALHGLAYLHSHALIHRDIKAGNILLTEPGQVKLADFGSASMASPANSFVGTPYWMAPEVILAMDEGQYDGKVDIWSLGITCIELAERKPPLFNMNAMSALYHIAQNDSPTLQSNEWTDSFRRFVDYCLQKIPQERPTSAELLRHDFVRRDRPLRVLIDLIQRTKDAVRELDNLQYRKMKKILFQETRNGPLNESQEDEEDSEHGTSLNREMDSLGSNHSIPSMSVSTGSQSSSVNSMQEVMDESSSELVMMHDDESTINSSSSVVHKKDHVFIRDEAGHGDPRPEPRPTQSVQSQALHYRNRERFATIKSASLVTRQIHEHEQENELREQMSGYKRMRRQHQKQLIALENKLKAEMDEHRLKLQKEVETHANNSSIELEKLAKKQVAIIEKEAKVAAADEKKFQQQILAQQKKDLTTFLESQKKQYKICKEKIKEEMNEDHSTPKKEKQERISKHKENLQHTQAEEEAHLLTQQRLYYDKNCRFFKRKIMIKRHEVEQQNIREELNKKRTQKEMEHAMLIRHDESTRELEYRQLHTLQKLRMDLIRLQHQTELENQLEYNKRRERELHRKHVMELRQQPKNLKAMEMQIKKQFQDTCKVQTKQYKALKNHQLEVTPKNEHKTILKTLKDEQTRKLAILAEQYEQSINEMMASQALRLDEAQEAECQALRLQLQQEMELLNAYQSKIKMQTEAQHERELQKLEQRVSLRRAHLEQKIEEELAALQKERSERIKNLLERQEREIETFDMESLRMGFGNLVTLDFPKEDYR
The following applies: at 1 µM.

The target of test [7] is T3, Serine/threonine-protein kinase TAO3 (Homo sapiens). The settings on record: at 10 µM.
Test [8] addresses T4, Serine/threonine-protein kinase TBK1 (Homo sapiens) (UniProt Q9UHD2).
T4 sequence (whole entry): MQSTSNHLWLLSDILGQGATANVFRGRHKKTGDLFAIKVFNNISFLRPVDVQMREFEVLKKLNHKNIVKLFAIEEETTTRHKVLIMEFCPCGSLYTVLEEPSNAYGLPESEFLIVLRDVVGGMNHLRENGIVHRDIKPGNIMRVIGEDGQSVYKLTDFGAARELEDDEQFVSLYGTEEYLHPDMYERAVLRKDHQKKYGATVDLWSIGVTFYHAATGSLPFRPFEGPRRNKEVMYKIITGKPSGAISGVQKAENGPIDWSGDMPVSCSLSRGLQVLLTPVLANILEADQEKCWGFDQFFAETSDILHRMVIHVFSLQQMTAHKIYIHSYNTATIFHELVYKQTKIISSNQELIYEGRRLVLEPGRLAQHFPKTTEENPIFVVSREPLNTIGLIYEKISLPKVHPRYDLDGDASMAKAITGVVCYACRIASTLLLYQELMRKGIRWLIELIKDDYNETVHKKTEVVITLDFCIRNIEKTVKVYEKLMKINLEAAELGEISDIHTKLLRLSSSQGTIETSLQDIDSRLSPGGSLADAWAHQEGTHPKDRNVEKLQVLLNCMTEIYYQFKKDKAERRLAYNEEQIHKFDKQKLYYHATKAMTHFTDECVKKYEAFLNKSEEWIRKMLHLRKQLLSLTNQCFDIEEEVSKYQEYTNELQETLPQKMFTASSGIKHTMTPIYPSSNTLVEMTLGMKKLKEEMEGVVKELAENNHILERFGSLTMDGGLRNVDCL
The following applies: at 1 µM.

Test [9] concerns the target T4, Serine/threonine-protein kinase TBK1 (Homo sapiens). The following applies: at 10 µM.
Test [10] has as its target T5, TGF-beta receptor type-1 (Homo sapiens) (UniProt P36897).
T5 sequence (whole entry): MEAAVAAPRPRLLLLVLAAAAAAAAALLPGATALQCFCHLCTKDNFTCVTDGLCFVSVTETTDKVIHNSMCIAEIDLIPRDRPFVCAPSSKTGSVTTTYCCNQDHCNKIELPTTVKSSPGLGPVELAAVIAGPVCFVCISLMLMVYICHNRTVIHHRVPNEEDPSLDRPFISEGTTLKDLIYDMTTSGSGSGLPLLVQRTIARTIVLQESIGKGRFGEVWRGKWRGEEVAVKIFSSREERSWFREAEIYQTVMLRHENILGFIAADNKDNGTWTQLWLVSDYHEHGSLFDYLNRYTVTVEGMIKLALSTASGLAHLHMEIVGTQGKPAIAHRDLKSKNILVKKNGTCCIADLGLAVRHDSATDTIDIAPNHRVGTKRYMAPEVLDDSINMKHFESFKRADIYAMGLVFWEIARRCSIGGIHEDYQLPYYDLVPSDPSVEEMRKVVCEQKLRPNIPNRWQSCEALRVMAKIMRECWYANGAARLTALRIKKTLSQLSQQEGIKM
The following applies: at 1 µM.

The target of test [11] is T5, TGF-beta receptor type-1 (Homo sapiens). The following applies: at 10 µM.
Test [12] addresses T6, Inhibitor of nuclear factor kappa-B kinase subunit alpha (Homo sapiens) (UniProt O15111).
T6 sequence (whole entry): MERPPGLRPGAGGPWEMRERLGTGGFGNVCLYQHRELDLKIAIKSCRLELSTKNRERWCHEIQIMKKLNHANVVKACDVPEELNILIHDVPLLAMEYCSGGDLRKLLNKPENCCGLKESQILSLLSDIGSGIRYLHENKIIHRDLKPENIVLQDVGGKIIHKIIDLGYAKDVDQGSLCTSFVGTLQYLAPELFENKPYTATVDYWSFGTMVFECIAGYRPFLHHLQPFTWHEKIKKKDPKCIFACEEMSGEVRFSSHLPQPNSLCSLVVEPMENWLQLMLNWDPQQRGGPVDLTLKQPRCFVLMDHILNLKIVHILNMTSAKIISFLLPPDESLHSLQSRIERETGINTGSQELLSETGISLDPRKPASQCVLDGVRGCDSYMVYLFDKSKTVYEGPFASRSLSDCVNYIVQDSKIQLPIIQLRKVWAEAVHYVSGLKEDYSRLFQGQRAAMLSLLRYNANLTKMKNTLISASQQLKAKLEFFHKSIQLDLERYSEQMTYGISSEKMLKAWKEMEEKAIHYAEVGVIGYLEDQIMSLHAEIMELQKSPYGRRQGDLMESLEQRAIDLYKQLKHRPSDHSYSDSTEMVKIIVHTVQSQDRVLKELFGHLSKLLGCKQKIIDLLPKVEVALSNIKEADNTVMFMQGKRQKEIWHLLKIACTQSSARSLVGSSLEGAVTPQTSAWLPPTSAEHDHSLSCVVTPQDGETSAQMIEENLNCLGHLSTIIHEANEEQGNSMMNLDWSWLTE
The settings on record: at 1 µM.

Structures are written as SMILES.

On to `Cc1cncc2cccc(S(=O)(=O)N3CCCN(C(=O)CN)C[C@H]3C)c12`, for which the residual activity in test [1] came to 85%; in test [2], 88%; in test [3], 83%; in test [4], 81%; in [5], 28%; in test [6], 93%. Further, the residual activity is 65% in test [7]; 68% in test [8]; 55% in [9]; 78% in [10]; 86% in test [11]; 93% in [12].
